PostGolgi ctrl – growth inhibition of yeast control strain, primary screen, counter-screen for post-Golgi transport modulator project; hit rate 5% among 98,000; inhibition, % at 10 µM; efflux-deficient yeast background strain, growth absorbance A615, 16 h
Cav3 T inh – Cav3.2 calcium influx blockers – cell-based, Fluo-4 calcium fluorescence, FDSS, MLSMR library, primary screen. hit rate 4% among 100,000. Cav3.2-expressing cells; stronger effect = lower value. B-score at 10 µM. Voltage-dependent T-type calcium channel subunit alpha-1H (Homo sapiens), O95180;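 active = single-dose well whose peak fluorescence ratio is a statistical outlier from its plate by either plate-standardised score or position-corrected B-score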
PostGolgi yeast – phenotypic screen on post-Golgi transport, primary screen. post-Golgi transport phenotypic cell assay. inhibition, % at 10 µM. hit rate 0.9% among 98,000. AID 739, 2007;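 also: yeast cells grown in 1536-well plates; yeast grown about 18 h at 30C before absorbance read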
sEH act – soluble epoxide hydrolase activators, primary screen, biochemical, human sEH; Bifunctional epoxide hydrolase 2 (Homo sapiens), P34913; purified human sEH enzymatic activity, activator screen; activation, % at 2 µM; hit rate 0.04% among 91,000; AID 717, 2007; in the data active = activation above about 37%
sEH inhibitor – soluble epoxide hydrolase inhibitors, primary screen, biochemical, human sEH. Bifunctional epoxide hydrolase 2 (Homo sapiens), P34913. inhibition, % at 2 µM. hit rate 0.34% among 91,000. recombinant human sEH enzymatic activity assay. AID 707, 2007; in the data active = inhibition above about 80%
Hits are given with their value; - = inactive; . = no result shown. Only some compounds are listed: those with a hit (about 7.8% of all), similar ones and a draw of the others. Rule as the data show it, unless noted: active = inhibition above about 30%; inactive = the rest.

SMILES	PostGolgi ctrl	Cav3 T inh	PostGolgi yeast	sEH act	sEH inhibitor
CC1(C)CC(=O)c2sc(NC(=O)C3COc4ccccc4O3)nc2C1 (stereo not given)	38	-	-	-	-
Oc1ccc(N2CCN(c3ncnc4sc5c(c34)CCC5)CC2)cc1	-	-	-	.	.
O=S1(=O)[C@H]2C[C@@H]3CC[C@]2(CN1Cc1cccc(F)c1)O3	.	-	.	.	.
Cc1ccc(-c2csc(NC(=O)c3cccc(N4C(=O)CCC4=O)c3)n2)o1	-	-5.2	-	.	.
Cc1ccccc1C1C(C#N)=C2NC(=O)c3c(sc4c3CCCCC4)N2C2=C1C(=O)CC(C)(C)C2 (stereo not given)	40.9	.	-	-	-
CC1CC(N(C(=O)c2ccccc2Cl)c2ccccc2)c2ccccc2N1 (stereo not given)	39	.	-	-	-
COCn1c(COc2ccc3ccccc3c2)nc2ccccc21	.	-5.3	.	-	-
N#Cc1c(N)c(C#N)c(-c2ccc(O)cc2)c2c1CCCC2	34	-5.6	-	-	-
CN1C(C(=O)NCc2cccc(Br)c2)CC2Cn3c(nc4cc5ccccc5cc43)C21 (stereo not given)	.	-	.	.	.
Cc1cccc(C)c1NC(=O)C(=O)NCc1ccccn1	-	-	-	-	-
CC(=O)N1CCC(N(C(=O)Nc2ccc(C)c(C)c2)C2CCCC2)CC1	-	-	-	-	-
CCCOc1ccccc1NC(=O)c1c(-c2ccccc2)noc1C	-	-4.8	-	-	-
O=C(Cn1c(=O)oc2cc(S(=O)(=O)N3CCCC3)ccc21)N1CCc2ccccc2C1	-	-5.7	-	-	-
Cc1ccc(S(=O)(=O)NC(CC(=O)O)c2ccccc2)c(C)c1 (stereo not given)	-	.	-	-	-
CC(C)CC(NS(=O)(=O)c1ccc2c(c1)oc(=O)n2C)C(=O)NCc1cccnc1 (stereo not given)	-	-	-	.	.
O=C(NNc1ccc(C2CCCCC2)cc1)C(O)(c1ccccc1)c1cccs1 (stereo not given)	46.0	-	-	-	-
COc1ccc2[nH]c(=O)c(CN(Cc3cccnc3)C(=O)Nc3ccccc3)cc2c1	93.8	-	104.6	.	.
Cc1nn(Cc2ccc(Cl)cc2Cl)c(C)c1NC(=O)NC12CC3CC(CC(C3)C1)C2	-	-4.2	-	-	-
O=S(=O)(Nc1ccc2c(c1)OCO2)c1ccc(Br)s1	-	-	-	-	-
Cc1nn(C)c(Oc2ccccc2)c1CCNS(=O)(=O)c1ccc(Cl)cc1	-	-6.9	-	.	.
Cc1ccc(S(=O)(=O)N(CC(=O)N2CCN(c3ccc(F)cc3)CC2)C2CCCCC2)cc1	-	-5.8	-	-	-
CC(Oc1ccccc1)C(=O)Nc1cccc(-c2nc3ccccc3[nH]2)c1 (stereo not given)	-	-4.61	-	-	-
CN(CC(=O)Nc1ccc(Cl)cc1)CC(=O)Nc1cc(Cl)ccc1C#N	39	-	-	.	.
Cc1cccc(NCN2C(=O)C3C4C=CC(C4)C3C2=O)c1 (stereo not given)	33	-	-	-	-
O=S(=O)(c1ccc(SCCO)nc1)N1CCCC1	-	-	-	-	-
SMILES	PostGolgi ctrl	Cav3 T inh	PostGolgi yeast	sEH act	sEH inhibitor
COc1ccc2c(C)cc(SCc3c(C)noc3C)nc2c1	32	-	-	-	-
O=C(CCCCO)CCCCCCCC[C@H]1N[C@H](CO)[C@H](O)[C@@H]1O[C@@H]1O[C@H](CO)[C@@H](O)[C@H](O)[C@H]1O	.	-	.	.	.
CCn1c(O)c(C=NC2CCCC2)sc1=S	-	-	-	-	-
O=C(Nc1ccccc1)c1cccc(S(=O)(=O)N2CCCCC2)c1	-	-	-	-	-
O=C(c1cccc(S(=O)(=O)N2CCCC2)c1)c1nnc(-c2ccncc2)o1	-	-	-	-	-
COc1ccc(-c2[nH]ncc2/C=N\NS(=O)(=O)c2ccccc2)cc1OC	-	.	-	-	-
CC(=O)Nc1ccc(S(=O)(=O)NC2(C(F)(F)F)NC(=O)N(C3CCCCC3)C2=O)cc1 (stereo not given)	-	-	-	-	-
CC1CCCCC1NC(=O)CN1C(=O)NC(Cc2ccccc2)(Cc2ccccc2)C1=O (stereo not given)	-	.	-	-	-
O=S(=O)(c1ccc(-c2nc3ccccc3s2)cc1)N1CCCC1	-	-	-	-	-
O=C(NCc1ccco1)C(NS(=O)(=O)c1cccc2nsnc12)c1ccccc1 (stereo not given)	-	-	-	.	.
CCOC(=O)C1=C(COc2ccc(F)cc2Cl)NC(=O)NC1c1cc(C)ccc1C (stereo not given)	30.1	-	-	-	-
Cc1cccc(Nc2nc(-c3ccccn3)cs2)n1	-	-3.6	-	-	-
CCC(C)NC(=O)c1c(N)n(/N=C/c2cccnc2)c2nc3ccccc3nc12 (stereo not given)	-	-	-	-	-
CCOC(=O)c1c(NC(=O)c2cccc(N3C(=O)CCC3=O)c2)sc(C)c1C	-	-	-	-	-
CC1Cc2nc(SCC(=O)Nc3nccs3)n(Cc3ccccc3)c(=O)c2S1 (stereo not given)	-	-	-	-	-
COc1ccc2c(C)cc(SCC#N)nc2c1	-	-	-	-	-
CCOCN(C(=O)Cn1c(COC)nc2ccccc21)c1c(C)cccc1CC	-	-3.3	-	-	-
CCn1c(O)c(/C=N/n2cnnc2)sc1=S	30	-	-	-	-
CCOc1cc(CN2CCN(c3cccc(C(F)(F)F)c3)CC2)ccc1OC	-	-4.4	-	-	-
CCOc1ccc(OCC)c(-c2c(=O)n(OCc3ccccc3Br)c3ccccc3[n+]2[O-])c1	-	-	-	-	-
CCNC(=O)n1nccc1C(C)Oc1cccc(C(F)(F)F)c1 (stereo not given)	35	-	-	-	-
CCN(CC)c1ccc(/C=C/c2nc3ccccc3s2)cc1	-	-3.9	-	-	-
CC(=O)N1CCc2cc(S(=O)(=O)NC(CC(C)C)C(=O)Nc3ccc4c(c3)OCCO4)ccc21 (stereo not given)	-	-	-	.	.
CCOC(=O)[C@@H]1[C@H]2COc3ccc(Br)cc3[C@@H]2N2C(=O)N(c3ccc(Cl)cc3)C(=O)[C@]12C	.	-	.	.	.
COc1cccc(C(=O)N(Cc2ccco2)Cc2cc3cccc(C)c3[nH]c2=O)c1	-	-	-	-	-
SMILES	PostGolgi ctrl	Cav3 T inh	PostGolgi yeast	sEH act	sEH inhibitor
COC(=O)Cc1c[nH]c2cccc(OCC(O)CN(Cc3ccccc3)C(C)C)c12 (stereo not given)	.	-	.	-	-
C=CCSC1=N/C(=C\c2ccc(C)o2)C(=O)S1	-	-	-	-	-
CCOc1ccc(C2C(C(=O)c3ccco3)=C(O)C(=O)N2Cc2cccnc2)cc1 (stereo not given)	-	-	-	-	-
N#Cc1c(NC(=O)COC(=O)c2ccc(F)cc2)sc2c1CCC2	37	-	-	-	-
COCCN1C(=O)N[C@@H](c2cccc(F)c2)C(C(=O)OC)=C1C	.	-	.	.	.
NC(=S)N/N=C/c1ccc(-c2cc(Cl)cc(Cl)c2)o1	68.0	-	-	-	-
O=C(CCc1ccccc1)n1nc(-c2ccco2)nc1SCc1ccccc1	-	.	-	.	.

Screens from PubChem.
